# Screening results: PubChem BioAssay, National Center for Advancing Translational Sciences (NCATS)
# HPGD inh: blocks human HPGD enzyme activity | P15428 | purified HPGD, NADH fluorescence kinetic, PGE2 substrate | Potency, µM, actives largely listed as inhibitors | actives 4.3% (n = 150,000) | AID 894
#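 NADH formation kinetics: reaction with 30 uM PGE2 and 1 mM NAD+ (final), 20 nM enzyme, Tris-HCl pH 8 with Tween 20, after 15 min compound preincubation at room temperature. Fluorescence change, last versus first of five reads.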
# ALDH1A1 block: blocks purified human ALDH1A1 activity; actives 7.3% (n = 220,000); AID 1030; Potency, µM (top dose mostly 75.3 µM), hits mostly inhibitors; Purified ALDH1A1, NADH fluorescence, propionaldehyde substrate
# Target sequence (P00352 whole entry, looked up): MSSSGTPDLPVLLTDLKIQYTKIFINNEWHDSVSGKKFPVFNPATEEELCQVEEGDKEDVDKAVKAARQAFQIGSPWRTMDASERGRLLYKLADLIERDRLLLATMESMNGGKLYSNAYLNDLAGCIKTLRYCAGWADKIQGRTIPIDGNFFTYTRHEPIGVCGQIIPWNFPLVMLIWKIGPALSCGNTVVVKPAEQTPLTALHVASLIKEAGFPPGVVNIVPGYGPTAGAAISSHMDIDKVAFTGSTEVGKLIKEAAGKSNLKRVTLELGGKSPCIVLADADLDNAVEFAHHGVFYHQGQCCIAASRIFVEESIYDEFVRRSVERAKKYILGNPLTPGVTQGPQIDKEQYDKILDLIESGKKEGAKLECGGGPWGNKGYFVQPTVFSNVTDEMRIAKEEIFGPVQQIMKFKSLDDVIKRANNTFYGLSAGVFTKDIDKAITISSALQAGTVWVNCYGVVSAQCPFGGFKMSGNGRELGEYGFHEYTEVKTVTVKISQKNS
# IMPase cell inh: membrane-permeable compound that blocks inositol monophosphatase. P97697. CHO-M1 cells, IP1 accumulation, HTRF TR-FRET ratio. inhibition (IP1 accumulation), % at 46.1 µM. 120,000 tested, under 10 active; active = well fitted curve in the direction sought with a large enough effect in the signal ratio, not every such curve was filed as active; inconclusive = small, poorly fitted or top-dose-only effect, or a change in a side signal; inactive = no such curve, though single readings can be large or run the other way; the % refers to the signal ratio;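 note: cells stimulated with carbachol in lithium chloride buffer; higher means more IMPase inhibition seen as more IP1 and lower FRET ratio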
# Target sequence (P97697 whole entry, looked up): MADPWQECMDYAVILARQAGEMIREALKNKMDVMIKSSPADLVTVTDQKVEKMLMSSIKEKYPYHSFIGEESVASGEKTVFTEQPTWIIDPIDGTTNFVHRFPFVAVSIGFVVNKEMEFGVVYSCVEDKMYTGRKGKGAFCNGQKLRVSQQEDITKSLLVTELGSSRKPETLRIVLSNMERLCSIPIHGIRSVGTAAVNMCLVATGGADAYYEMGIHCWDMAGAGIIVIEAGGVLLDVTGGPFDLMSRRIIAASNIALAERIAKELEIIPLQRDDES
#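 The IP-One HTRF competitive assay in carbachol-stimulated CHO-M1 cells quantifies cellular IP1. Compounds spanned up to 46 uM final, and activity is expressed as AC50 from concentration-response fits of the ratio and donor data.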
# IMPase Li inh: cell-permeable IMPase inhibitors with lithium potentiation. CHO-M1 cells, IP1 TR-FRET (IP-One), carbachol + lithium. Potency, µM (highest dose often 59.4 µM), hits mostly inhibitors. actives 0.35% (n = 210,000). AID 1457; active = well fitted inhibition curve with a large enough effect; inconclusive = small, poorly fitted or top-dose-only effect; inactive = no such curve, though single readings can be large or run the other way;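 note: IP1 builds up when IMPase is blocked and the TR-FRET signal falls; nearly all actives have a fitted effect of over 50% in size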
#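 IP1 accumulation measured by competitive TR-FRET in lysed CHO-M1 cells after 30 min compound exposure at 37C, with a small lithium addition to potentiate weak responses. Hill-equation AC50 from ratio and donor-channel data.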
# PNC assembly inh: inhibitors of perinucleolar compartment assembly; AID 2417; activity change (PNC), negative = inhibition, % at 10 µM; PC3M PTB-GFP, PNC prevalence imaging, 16 h; stronger effect = lower value; actives 3.1% (n = 140,000);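 active = readout at or below -70, meaning at least 70% loss of cells showing the perinucleolar compartment, a nuclear body marking cancer cells; inconclusive = readout between -30 and a set limit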
#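 Compounds are pinned in duplicate onto adhered PC3M cells stably expressing GFP-tagged PTB and incubated 16 h at 37 C. Cells are then fixed, nuclei stained with Hoechst, and PNC-positive cells counted.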
# Numbers stand for hits; i = inactive; ? = inconclusive; nt = no result shown; ! = not confirmed by another sample; [ ] = another dose, or the depositor's remark. Sampled rows, rich in hits. Any-hit rate of the full collection: about 11%. Unless noted, calls come from the whole dose curve; as a rule, active = well fitted inhibition curve with a large enough effect (not every such curve was filed as active); inconclusive = small, poorly fitted or top-dose-only effect, or another doubt; inactive = no such curve, though single readings can be large or run the other way.
SMILES,HPGD inh,ALDH1A1 block,IMPase cell inh,IMPase Li inh,PNC assembly inh
CC(=O)OC[C@@H]1O[C@H](CCO/N=C\[C@@H](C)[C@H](OCc2ccccc2)C(C)C)C=C[C@@H]1OC(C)=O,nt,i[13.5 µM],nt,nt,nt
O=C(O)CCSC1=NCCN1,i,?,nt,i,nt
Cc1ccccc1OCC(=O)NN1C(=O)C2C3C=CC(O3)C2C1=O (configuration not stated),nt,8.91µM,nt,i,nt
O=C1CC(Nc2ccccc2)C(=O)N1c1ccc(N2CCOCC2)cc1 (configuration not stated),i,?,i,i,-104.4
COc1ccccc1Nc1ncccc1C(=O)O,i,i,i,i,-100.0
CCNc1nc(N)nc(Oc2ccc(OCCOc3ccccc3)nn2)n1,25µM,i,?,i,i
CCOC(=O)CSc1nnc(CSc2nc3ccccc3c(=O)[nH]2)n1-c1ccccc1,4.5µM,?,i,i,i
O=c1sc(N2CCN(c3ccccc3F)CC2)nc2ccsc12,?,?,i,i,i
COc1ccc(-n2cc(C#N)c(=O)[nH]c2=O)cc1,nt,i,nt,i,nt
CN(C)Cc1nsc(N(C)C)n1,i,i[13.5 µM],nt,i,nt
CCOC(=O)CSc1nc2ccccc2c(=O)[nH]1,i,i,i,i,i
O=C(Nc1nccs1)c1ccc(-c2ccccc2Cl)o1,?,25µM,i,i,?
CC1(C)CC(=O)C(C=NCCN2CCN(CC(=O)Nc3ccccc3)CC2)=C(O)C1,i,?,nt,i,i
CC1=C(C(=O)OC(C)C)C(c2cccc([N+](=O)[O-])c2)n2c(cc(=O)[nH]c2=S)N1 (configuration not stated),28µM,i,nt,i,?
C[n+]1cc[nH]c1SCC(=O)c1ccccc1,i,25.1µM,i,i,i
CS(=O)(=O)Nc1ccc(S(=O)(=O)N2CCCC2)cc1,nt,?,nt,i,nt
Cc1ccc2nc(NC(=O)c3ccc(Cn4cc(Cl)cn4)o3)sc2c1,?,?,i,i,-100
O=C1C(=C2CCCCC2)SC(=S)N1Cc1ccco1,?,18µM,i,i,i
CS(=O)(=O)c1sc2nc(-c3cccs3)cc(-c3ccccc3)c2c1N,?,?,?,?,i
Cc1cc(C(=O)NCC(=O)OCC(=O)Nc2ccc(OC(F)F)cc2)ccc1[N+](=O)[O-],i,3.16µM,nt,i,i
C1CCN2CC3CC(CN4CCCC[C@@H]34)C2C1 (some centres not stated),i,i,i,i,nt
COc1ccc(-n2c(Cc3ccccc3)nnc2SCC(=O)N2CCCc3ccccc32)cc1,i,11µM,i,i,-100
C[C@@H]1[C@H](O)[C@@H](C)/C=C/C=C/C=C/C=C/C=C/C=C/C=C/[C@H](O[C@@H]2O[C@H](C)[C@@H](O)[C@H](N)[C@@H]2O)C[C@@H]2O[C@](O)(C[C@@H](O)C[C@@H](O)[C@H](O)CC[C@@H](O)C[C@@H](O)CC(=O)O[C@H]1C)C[C@H](O)[C@H]2C(=O)O,i,i,nt,i,nt
COc1cc(Cl)c(S(=O)(=O)N2CCOCC2)cc1Cl,i,i,i,i,?
CCCOc1cc(C)c(S(=O)(=O)NC2CC(C)(C)NC(C)(C)C2)cc1C,i,i,nt,i,i
SMILES,HPGD inh,ALDH1A1 block,IMPase cell inh,IMPase Li inh,PNC assembly inh
COc1ccccc1-c1oc2ccccc2c(=O)c1OC,i,i,i,i,nt
COCCN(CCOC)c1nc(C)nc2c1nc(-c1ccccc1)n2CCN1CCCC1,?,?,nt,i,nt
Cc1c(CCOC(=O)CC23CC4CC(CC(C4)C2)C3)sc[n+]1Cc1ccccc1,i,?,i,i,i
COc1cccc(/C=N/NC(=O)c2csc(-n3nc(C)cc3C(F)(F)F)n2)c1,i,i,i,i,-90
O=[N+]([O-])c1ccc2c(c1)c(S(=O)(=O)O)cc1nonc12,i,i[13.5 µM],nt,i,nt
O=C(CSc1ccc(Cl)cc1)NCC1CCCO1 (configuration not stated),?,i,i,i,i
O=C(Nc1ccc(C(=O)N2CCCC2)cc1)c1ccccc1F,3.2µM,i,i,i,i
COc1ccc(-n2c(=O)c(CCc3ccccc3)nc3cnc(N(C)C)nc32)cc1,i,?,nt,i,nt
O=C(c1cccs1)n1nc(-c2ccco2)nc1SCc1ccccc1,?,i,i,i,i
Nc1c(N2CCCCC2)c(=O)[nH]c(=O)n1-c1ccccc1,i,i,i,i,-84
O=c1sc(N2CCN(c3ccc(F)cc3)CC2)nc2ccsc12,i,?,i,22µM,i
CC(=O)Nc1sc2c(c1C(c1ccncc1)N1CCOCC1)CCCC2 (configuration not stated),nt,25µM,nt,i,nt
O=C(NC1CCCCC1)C(=S)N1CCOCC1,nt,24µM,nt,i,nt
Cc1noc(C)c1S(=O)(=O)Nc1ccc(C(=O)N2CCCCC2)cc1,32µM,i,i,i,i
COc1ccccc1/C=C1\NC(=S)N(CC2CCCO2)C1=O (configuration not stated),28.2µM,0.501µM,i,i,i
O=C(CCCn1c(=S)[nH]c2ccccc2c1=O)NC1CCCCC1,20µM,i,i,i,i
CC1=C(/C=C/C(C)=C/C=C/C(C)=C/CO)C(C)(C)CCC1,i,25µM!,i,i,nt
COc1cc([N+](=O)[O-])ccc1NC(=O)C[n+]1ccccc1,i,14.1µM,i,i,i
O=C1ON=C(c2ccccc2)/C1=C/c1cccnc1,nt,i,nt,i,nt
CC1=C(/C=C/C(C)=C/C=C/C(C)=C\CO)C(C)(C)CCC1,nt,25µM,nt,i,nt
NC(=S)NNc1c(F)c(F)c(F)c(F)c1F,nt,8.9µM,nt,i,nt
COc1cc2c(cc1O)CCC1C2CC[C@@]2(C)C1CC[C@@H]2O (some centres not stated),i,i,i,i,nt
Clc1ccccc1Cn1nnc2c(N3CCOCC3)nc(C3CC3)nc21,i,20µM,i,i,i
CCC1(c2ccc(Cl)cc2)NC(=S)N(c2ccccc2)N1 (configuration not stated),i,13µM,i,i,i
O=C1ON=C(c2cccc([N+](=O)[O-])c2)/C1=C/c1ccc(O)cc1,nt,10µM,nt,i,nt
SMILES,HPGD inh,ALDH1A1 block,IMPase cell inh,IMPase Li inh,PNC assembly inh
CC(=O)c1sc(N/N=C2\CC3CC2C(C)C3(C)C)nc1C (configuration not stated),nt,16µM,nt,i,nt
c1coc(-c2nc3c([nH]2)CCc2nonc2-3)c1,?,2.8µM,i,i,?
CC(=O)N1CCN(c2ccc(S(C)(=O)=O)cc2[N+](=O)[O-])CC1,nt,i,nt,i,nt
O=c1cnc2cnc(Nc3ccccc3)nc2n1CCc1ccccc1,nt,?,nt,i,nt
Cc1noc2nc(-c3cccs3)cc(-c3nnc4n3CCCCC4)c12,?,?,i,i,i
O=C(Nc1ccccc1)N1CCC2(CC1)CCN(C(=O)c1cnccn1)CC2,i,i,nt,i,nt
CCCCCCCCCCCCC/C=C/[C@@H](O)[C@H](CO)NC(=O)CCCCCCCCCCCCCCC,i,i,nt,i,nt
O=C(CN(Cc1ccco1)C(=O)c1ccc(Cl)cc1)Nc1ccc(Cl)c(Cl)c1,i,?,nt,i,i
O=C(ONc1ccc(N=NC(=O)c2ccccc2O)cc1)c1ccccc1,?,?,i,i,?
O=C(c1ccccc1)N1CCC(c2nc3c(nnn3Cc3ccccc3Cl)c(=O)[nH]2)CC1,11µM,?,i,i,i
CCc1c(C)nc2ccc(Br)cc2c1Cl,i,i,i,11µM,i
C#CCCCO/N=C1/[C@H]2O[C@@H]2[C@@H](O)[C@H]2[C@H]1CCn1c(=O)n([C@@H](CC)c3ccccc3)c(=O)n12,nt,i[13.5 µM],nt,nt,nt
